Data: ChEMBL document CHEMBL3988442, “University of Dundee, Small-Polar-MMV Screening Library” (2021)
For some of these results: Measured potencies and affinities stand elsewhere.

Legend:
Parameters in all cases: scale not given: direction of the effect not stated beside the values
[1] = target: Protein translocase subunit SecA (Escherichia coli (strain K12)) (UniProt P10408); assay: Assay to Identify E. coli SecA ATPase Inhibitors; assay type: functional; settings: 30 µM
[2] = target: T1, Ubiquitin-activating enzyme e1, putative (Leishmania donovani (strain BPK282A1)) (UniProt E9BSI1); assay: Leishmania donovani Ubiquitin Activating Enzyme (LdE1); assay type: functional; settings: 30 µM
T1 sequence (whole entry): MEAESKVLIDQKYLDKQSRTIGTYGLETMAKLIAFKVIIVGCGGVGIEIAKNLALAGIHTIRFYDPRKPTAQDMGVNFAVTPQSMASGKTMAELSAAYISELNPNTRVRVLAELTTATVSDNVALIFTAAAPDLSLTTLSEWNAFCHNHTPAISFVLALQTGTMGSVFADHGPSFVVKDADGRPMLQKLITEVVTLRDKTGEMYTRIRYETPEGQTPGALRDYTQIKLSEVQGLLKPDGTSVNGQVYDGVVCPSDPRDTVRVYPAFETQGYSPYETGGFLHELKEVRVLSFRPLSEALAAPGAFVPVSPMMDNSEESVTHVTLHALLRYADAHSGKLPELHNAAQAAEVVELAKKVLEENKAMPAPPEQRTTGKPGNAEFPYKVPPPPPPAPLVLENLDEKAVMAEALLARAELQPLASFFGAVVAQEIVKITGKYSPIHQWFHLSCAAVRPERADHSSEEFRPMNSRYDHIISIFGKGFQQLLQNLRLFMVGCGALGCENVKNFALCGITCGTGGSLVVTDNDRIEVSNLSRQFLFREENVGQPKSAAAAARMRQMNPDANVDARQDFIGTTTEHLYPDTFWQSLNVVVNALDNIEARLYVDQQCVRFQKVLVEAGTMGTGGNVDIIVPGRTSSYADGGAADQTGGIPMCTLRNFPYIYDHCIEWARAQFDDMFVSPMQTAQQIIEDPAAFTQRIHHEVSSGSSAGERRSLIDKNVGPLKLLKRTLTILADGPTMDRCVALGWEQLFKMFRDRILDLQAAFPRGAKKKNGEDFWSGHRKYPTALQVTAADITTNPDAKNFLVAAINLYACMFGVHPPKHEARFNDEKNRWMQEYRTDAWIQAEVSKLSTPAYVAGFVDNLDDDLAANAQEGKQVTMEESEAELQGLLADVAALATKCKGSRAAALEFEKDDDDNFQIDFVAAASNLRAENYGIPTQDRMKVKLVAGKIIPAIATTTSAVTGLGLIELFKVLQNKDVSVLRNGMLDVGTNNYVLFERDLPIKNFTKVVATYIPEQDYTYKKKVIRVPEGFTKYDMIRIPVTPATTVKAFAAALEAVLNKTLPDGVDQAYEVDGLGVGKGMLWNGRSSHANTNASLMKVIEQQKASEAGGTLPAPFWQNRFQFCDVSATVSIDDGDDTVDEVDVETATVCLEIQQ

[3] = target: AMP-activated protein kinase, AMPK (Homo sapiens) (UniProt P54646+O43741+P54619+Q9UGJ0+Q9Y478+Q13131+Q9UGI9); assay: AMP-dependent Kinase enzyme assay. An in vitro enzyme assay that detects ADP turnover that is directly proportional to AMPK activity. This uses naive AMPK that is activated during the assay with MK-8722; assay type: functional; settings: 30 µM
[4] = target: Sialic acid-binding Ig-like lectin 9 (Homo sapiens) (UniProt Q9Y336); assay: Hs-Siglec9 ALPHAscreen SOP 20170721; settings: 10 µM
Sequence of Sialic acid-binding Ig-like lectin 9 (Homo sapiens) (Q9Y336 whole entry): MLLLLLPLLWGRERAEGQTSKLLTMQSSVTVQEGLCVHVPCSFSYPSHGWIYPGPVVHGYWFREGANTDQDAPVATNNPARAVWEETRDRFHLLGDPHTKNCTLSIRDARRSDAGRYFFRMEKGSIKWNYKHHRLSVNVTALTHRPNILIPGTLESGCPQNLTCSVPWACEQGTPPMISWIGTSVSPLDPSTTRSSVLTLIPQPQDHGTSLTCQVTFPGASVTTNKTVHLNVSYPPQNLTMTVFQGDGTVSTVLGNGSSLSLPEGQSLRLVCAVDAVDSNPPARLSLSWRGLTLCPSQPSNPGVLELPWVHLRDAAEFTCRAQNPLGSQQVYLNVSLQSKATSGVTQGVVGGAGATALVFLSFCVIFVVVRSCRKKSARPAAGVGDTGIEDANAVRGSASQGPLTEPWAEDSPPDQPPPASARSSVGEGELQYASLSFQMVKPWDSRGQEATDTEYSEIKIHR

Trypanosoma cruzi = assay: Trypanosoma cruzi phosphomannomutase and mannose-1-phosphate guanylyltransferase assay; assay type: functional; settings: 10 µM
[5] = target: T2, Arginase-2, mitochondrial (Homo sapiens) (UniProt P78540); assay: in vitro enzyme assay to detect the production of urea directly proportional to the activity of Arginase II; assay type: functional; settings: 33.3 µM; further: in the data most compounds retested in dose-response had high values
T2 sequence (whole entry): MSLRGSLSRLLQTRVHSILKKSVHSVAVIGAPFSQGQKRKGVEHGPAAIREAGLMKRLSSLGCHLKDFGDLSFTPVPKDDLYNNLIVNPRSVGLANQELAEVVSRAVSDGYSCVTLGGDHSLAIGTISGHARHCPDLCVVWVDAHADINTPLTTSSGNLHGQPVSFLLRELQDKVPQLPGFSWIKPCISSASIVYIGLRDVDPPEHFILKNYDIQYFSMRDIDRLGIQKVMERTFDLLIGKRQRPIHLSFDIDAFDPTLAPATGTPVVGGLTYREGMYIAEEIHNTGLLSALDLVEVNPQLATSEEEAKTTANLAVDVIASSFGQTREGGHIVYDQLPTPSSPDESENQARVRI

[6] = target: T3, Proteasome subunit beta (Trypanosoma cruzi) (UniProt O96673); assay: Trypanosoma cruzi proteasome chymotrypsin-like activity (TcProtChymo) assay.; further: in the data most compounds retested in dose-response had high values; assay type: functional; settings: 9.37 µM
T3 sequence (whole entry): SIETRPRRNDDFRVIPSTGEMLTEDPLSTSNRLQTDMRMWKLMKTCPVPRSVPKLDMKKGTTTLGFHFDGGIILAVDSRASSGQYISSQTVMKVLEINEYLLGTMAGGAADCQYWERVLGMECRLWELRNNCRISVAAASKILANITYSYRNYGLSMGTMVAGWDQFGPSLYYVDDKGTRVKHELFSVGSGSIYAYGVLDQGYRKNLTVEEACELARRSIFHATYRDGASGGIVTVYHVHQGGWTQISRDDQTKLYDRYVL

Homo sapiens = species on record: Homo sapiens; assay: To identify inhibition of the IFN signalling (Jak-Stat) pathway via expression of an eGFP reporter gene under the control of an IFN-stimulated response element (ISRE) containing MxA promoter.; assay type: functional; settings: 30 µM
[7] = target: T4, Tyrosyl-tRNA synthetase, putative (Trypanosoma cruzi (strain CL Brener)) (UniProt Q4DSP6); assay: Trypanosoma cruzi tyrosyl tRNA synthetase (TcYRS) _High Tyrosine SOP; assay type: functional; settings: 30 µM; further: in the data most compounds retested in dose-response had high values
T4 sequence (whole entry): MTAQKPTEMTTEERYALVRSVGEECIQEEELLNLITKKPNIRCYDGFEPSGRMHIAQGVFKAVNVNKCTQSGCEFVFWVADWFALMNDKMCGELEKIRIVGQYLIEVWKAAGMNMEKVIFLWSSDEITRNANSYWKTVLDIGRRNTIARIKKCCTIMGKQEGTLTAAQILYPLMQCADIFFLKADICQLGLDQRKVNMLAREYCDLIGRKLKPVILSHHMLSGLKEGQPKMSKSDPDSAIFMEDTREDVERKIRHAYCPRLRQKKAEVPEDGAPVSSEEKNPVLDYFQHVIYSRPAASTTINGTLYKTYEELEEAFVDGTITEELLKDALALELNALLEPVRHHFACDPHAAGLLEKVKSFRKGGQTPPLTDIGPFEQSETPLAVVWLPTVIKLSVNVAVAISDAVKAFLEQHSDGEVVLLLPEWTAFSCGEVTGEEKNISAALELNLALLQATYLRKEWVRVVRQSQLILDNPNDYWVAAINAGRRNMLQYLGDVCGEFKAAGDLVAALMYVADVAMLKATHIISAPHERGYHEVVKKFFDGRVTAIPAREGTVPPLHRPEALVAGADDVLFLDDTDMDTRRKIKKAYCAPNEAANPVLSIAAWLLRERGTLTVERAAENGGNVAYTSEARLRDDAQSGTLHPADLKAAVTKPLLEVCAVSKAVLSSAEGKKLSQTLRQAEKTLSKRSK

[8] = target: T4, Tyrosyl-tRNA synthetase, putative (Trypanosoma cruzi (strain CL Brener)); assay: Trypanosoma cruzi tyrosyl tRNA synthetase (TcYRS) SOP; assay type: functional; settings: 30 µM
[9] = target: Chromo domain-containing protein 1 (Saccharomyces cerevisiae (strain ATCC 204508 / S288c) (Baker's yeast)) (UniProt P32657); assay: ScCHD-1 Enzyme Inhibition Assay; assay type: functional; settings: 30 µM; further: in the data most compounds retested in dose-response had high values
Sequence of Chromo domain-containing protein 1 (Saccharomyces cerevisiae (strain ATCC 204508 / S288c) (Baker's yeast)) (P32657 whole entry, the tested form may be a part): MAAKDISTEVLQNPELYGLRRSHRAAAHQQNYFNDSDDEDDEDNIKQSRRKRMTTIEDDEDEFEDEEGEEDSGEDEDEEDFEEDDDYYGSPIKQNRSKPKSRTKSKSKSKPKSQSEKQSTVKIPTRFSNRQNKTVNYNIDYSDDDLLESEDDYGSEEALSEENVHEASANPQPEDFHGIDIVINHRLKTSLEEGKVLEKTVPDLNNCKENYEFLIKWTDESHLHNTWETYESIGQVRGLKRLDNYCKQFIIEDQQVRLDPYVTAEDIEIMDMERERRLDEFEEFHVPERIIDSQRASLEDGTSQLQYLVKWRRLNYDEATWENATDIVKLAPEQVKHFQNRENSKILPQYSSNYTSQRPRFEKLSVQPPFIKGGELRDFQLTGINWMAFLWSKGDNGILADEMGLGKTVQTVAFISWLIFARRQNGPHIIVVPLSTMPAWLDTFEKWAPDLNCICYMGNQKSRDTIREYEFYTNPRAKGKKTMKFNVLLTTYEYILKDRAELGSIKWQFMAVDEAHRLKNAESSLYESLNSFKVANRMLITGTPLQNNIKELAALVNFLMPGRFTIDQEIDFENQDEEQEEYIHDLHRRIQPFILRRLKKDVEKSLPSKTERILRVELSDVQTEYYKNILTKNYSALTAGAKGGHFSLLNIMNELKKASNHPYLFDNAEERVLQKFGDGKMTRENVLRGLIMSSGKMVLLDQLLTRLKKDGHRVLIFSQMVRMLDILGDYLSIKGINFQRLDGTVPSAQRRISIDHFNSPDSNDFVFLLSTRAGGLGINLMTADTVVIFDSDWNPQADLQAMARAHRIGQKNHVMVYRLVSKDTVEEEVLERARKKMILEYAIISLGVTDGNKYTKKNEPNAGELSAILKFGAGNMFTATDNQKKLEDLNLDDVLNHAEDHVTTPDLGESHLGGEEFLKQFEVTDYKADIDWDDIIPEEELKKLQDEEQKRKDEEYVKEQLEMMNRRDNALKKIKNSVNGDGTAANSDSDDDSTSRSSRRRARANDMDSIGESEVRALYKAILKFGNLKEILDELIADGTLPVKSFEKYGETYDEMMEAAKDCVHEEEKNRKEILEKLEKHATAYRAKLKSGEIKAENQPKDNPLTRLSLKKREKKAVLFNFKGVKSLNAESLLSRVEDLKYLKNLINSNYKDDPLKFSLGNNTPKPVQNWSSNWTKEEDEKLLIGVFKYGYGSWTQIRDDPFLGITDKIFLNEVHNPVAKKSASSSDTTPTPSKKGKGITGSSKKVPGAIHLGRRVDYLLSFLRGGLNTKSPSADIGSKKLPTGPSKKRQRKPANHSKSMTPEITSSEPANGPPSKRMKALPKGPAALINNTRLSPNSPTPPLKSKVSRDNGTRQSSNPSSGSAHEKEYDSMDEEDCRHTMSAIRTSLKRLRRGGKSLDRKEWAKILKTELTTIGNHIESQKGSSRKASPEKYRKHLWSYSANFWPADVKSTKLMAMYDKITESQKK

Sequence of Protein translocase subunit SecA (Escherichia coli (strain K12)) (P10408 whole entry): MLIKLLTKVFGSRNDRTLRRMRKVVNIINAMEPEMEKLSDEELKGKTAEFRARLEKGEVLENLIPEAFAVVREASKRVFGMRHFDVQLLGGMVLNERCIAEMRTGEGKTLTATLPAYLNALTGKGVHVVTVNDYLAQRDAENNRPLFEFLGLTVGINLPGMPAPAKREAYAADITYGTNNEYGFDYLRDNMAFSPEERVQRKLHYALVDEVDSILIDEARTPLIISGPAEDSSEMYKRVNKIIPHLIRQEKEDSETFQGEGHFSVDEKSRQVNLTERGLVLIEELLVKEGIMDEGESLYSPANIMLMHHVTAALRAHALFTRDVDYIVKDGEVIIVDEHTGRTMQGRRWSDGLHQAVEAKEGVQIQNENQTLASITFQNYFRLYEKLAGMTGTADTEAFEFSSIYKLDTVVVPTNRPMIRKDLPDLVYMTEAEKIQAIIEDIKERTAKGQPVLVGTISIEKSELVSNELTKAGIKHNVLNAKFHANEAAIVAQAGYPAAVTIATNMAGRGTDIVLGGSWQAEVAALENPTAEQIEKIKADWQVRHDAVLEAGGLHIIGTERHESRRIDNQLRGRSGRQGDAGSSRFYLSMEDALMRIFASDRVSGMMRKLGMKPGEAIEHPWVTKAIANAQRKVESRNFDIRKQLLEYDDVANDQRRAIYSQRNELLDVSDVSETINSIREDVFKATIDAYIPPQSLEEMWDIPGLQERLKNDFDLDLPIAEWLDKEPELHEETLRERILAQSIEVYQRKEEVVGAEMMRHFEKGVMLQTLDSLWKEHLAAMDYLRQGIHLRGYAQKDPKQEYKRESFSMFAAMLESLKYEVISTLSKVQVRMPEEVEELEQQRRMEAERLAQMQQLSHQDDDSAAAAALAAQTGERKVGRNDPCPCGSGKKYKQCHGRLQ

Row | Structure (SMILES) | Percent Effect [1] [%] | Percent Effect [2] [%] | Percent Effect [3] [%] | Percent Effect [4] [%] | Percent Effect (Trypanosoma cruzi) [%] | Percent Effect [5] [%] | Percent Effect [6] [%] | Percent Effect (Homo sapiens) [%] | Percent Effect [7] [%] | Percent Effect [8] [%] | Percent Effect [9] [%]
1 | O=C1COc2cc(C(=O)NS(=O)(=O)c3ccccc3F)ccc2N1 | -1.86 | 2.63 | 3.61 | -9.82 | -3.46 | -3.6 | 5.16 | -3.9 | -4.43 | -11.1 | 2.83
2 | OC(CN1CCN(Cc2ccc(F)c(F)c2)CC1)C1CC1 (configuration not stated) | -3.08 | 8.22 | 2.45 | 0.902 | 5.68 | -1.82 | 8.16 | 13.1 | 6.45 | 20 | -6.1
3 | CC(C)NC(=O)N1CCc2nc(C(=O)NCc3ccccc3)sc2CC1 | -0.812 | 10.8 | 5.95 | -6.63 | -3.42 | 5.41 | 18.1 | 13.3 | 8.65 | 17.9 | -3.29
4 | CCn1nc(CC(C)C)cc1C(=O)N1C[C@H](O)[C@@H](N2CCCCC2)C1 | -3.95 | 16 | -4.12 | 15.8 | 6.33 | 4.69 | 12.6 | -6.25 | 2.73 | 13.6 | -6.08
5 | CN1CCc2c(C#N)c(NCCCN3CCOCC3)n3cnnc3c2C1 | -3.76 | 10.5 | 2.8 | 1.44 | -1.46 | -1.18 | 13.7 | -9.43 | 4.25 | 10.4 | -1.19
6 | CCCNC(=O)C1CCN(Cc2csc(C(C)(C)C)n2)CC1 | -0.61 | 10.1 | -4.65 | -1.57 | -4.44 | 6.08 | 6.63 | 12.5 | -0.493 | 8.86 | -6.15
7 | CC(C)OCc1ccc(CNC(=O)CC(F)(F)F)cc1 | -5.75 | 21.1 | -5.14 | -0.714 | 3.83 | 0.719 | 3.98 | 6.56 | 8.37 | 23.5 | -9.86
8 | CSCCC1c2nc[nH]c2CCN1Cc1cc(Cl)ccc1O (configuration not stated) | -4.06 | -2.67 | -4.48 | 3.19 | 2.63 | 0.521 | 18.3 | 35.7 | 12.6 | 23.5 | -0.295
9 | COc1ccc(C(=O)N2CCCC(C)C2)cc1F (configuration not stated) | -4.09 | 24.3 | -19.3 | -3.4 | 2.17 | -15.6 | 16.2 | 18.6 | 4.43 | 18.5 | -9.54
10 | Cc1nc[nH]c1CN1C[C@@H]2CC[C@H](C1)N(C(=O)CCc1cnn(C)c1)C2 | -1.58 | 6.94 | -9.43 | 16.8 | 4.96 | 29.1 | 5.09 | -11.8 | 2.1 | 7.69 | -1
11 | Cc1ccc(F)c(C(=O)N2CCN(S(C)(=O)=O)[C@@H](C)C2)c1 | -1.54 | 2.74 | 5.45 | 3.05 | 6.86 | -1.82 | 8.7 | 8.46 | -2.15 | 5 | -2.13
12 | Cc1noc(NC(=O)c2ccc(Br)cc2)n1 | -5.08 | 26.3 | -4.88 | 4.49 | 6.44 | 1.44 | 16.3 | 70 | 8.37 | 28.4 | -5.14
13 | CN(C)C(=O)CO[C@H]1CN(Cc2ccc(F)cc2)[C@@H]2CCCO[C@H]12 | -4.67 | 10.4 | 1.52 | 9.7 | 4.23 | 2.76 | 15.3 | -1.14 | 5.38 | 11.1 | -1.79
14 | Cc1cccc(Cn2c3c(ccc2=O)CCN(Cc2ccoc2)CC3)n1 | -0.765 | 8.22 | -3.21 | 11.9 | 7.54 | -14 | 10.5 | 6.67 | 4.17 | 6.17 | -3.8
15 | CC(=O)c1cn(CCC(=O)N[C@H](C(=O)O)C(C)C)c2ccccc12 | -1.16 | 12 | 3.61 | -0.198 | -2.95 | -9.68 | 11.7 | 8.13 | 7.41 | 15.4 | -3.85
16 | Cc1ncnc2c1CCN(c1cc(C(F)(F)F)ncn1)CC2 | -2.66 | 13.3 | -0.456 | -3.31 | -3.09 | -58.2 | 13.7 | 4.55 | 0 | 2.5 | -7.43
17 | Cc1cnn(CC2CCCN2CCCc2nc3ccccc3o2)c1 (configuration not stated) | -6.63 | 13.5 | -13.1 | 10.9 | 4.18 | -4.99 | 6.82 | 4.32 | 6.93 | 18.3 | -7.36
